Laboratory results from PMC7862700, “An all-to-all approach to the identification of sequence-specific readers for epigenetic DNA modifications on cytosine”.

Key:
Assay in all cases: DAPPL (digital affinity profiling via proximity ligation, sequencing); 10 mM Tris-HCl pH 7.5, 50 mM NaCl, 1 mM DTT, 4% glycerol, room temperature, 30 min; GST-TFs on glutathione beads, 16-mer random dsDNA library, 0.1% formaldehyde crosslink after washing; high values mean tight binding
[1] = target: T1, FEV (Homo sapiens, UniProt Q99581 1-238); settings: protein: recombinant; tags: N-terminal GST; dsDNA, one strand shown
T1 sequence: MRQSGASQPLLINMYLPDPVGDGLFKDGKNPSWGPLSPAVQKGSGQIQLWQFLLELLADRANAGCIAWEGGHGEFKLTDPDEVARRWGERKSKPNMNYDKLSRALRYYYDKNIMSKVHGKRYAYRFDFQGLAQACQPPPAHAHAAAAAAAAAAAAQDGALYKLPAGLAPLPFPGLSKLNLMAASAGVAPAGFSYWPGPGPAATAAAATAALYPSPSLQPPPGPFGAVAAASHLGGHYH
Method in brief: (§1)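 Binding signal is each hexamer's read frequency for a factor divided by its frequency in the tag-only sample. The factors were GST-fused human transcription factors from yeast, captured on glutathione beads, DNA-barcoded and pooled with that sample. Pools were incubated with 200 nmole of a random double-stranded 16-mer DNA library in Tris/NaCl/DTT/glycerol buffer at room temperature for 30 min, then washed, crosslinked with 0.1% formaldehyde, proximity-ligated with BsaI/T4 ligase (1 h, 37 °C), PCR-amplified and sequenced on an Illumina NextSeq500.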

[2] = target: ETV5 (Homo sapiens, UniProt P41161 1-510); settings: protein: recombinant; tags: N-terminal GST; dsDNA, one strand shown
Method in brief: as §1

[3] = target: HSF1 (Homo sapiens, UniProt Q00613 1-529); settings: protein: recombinant; tags: N-terminal GST; chain copies: 3; dsDNA, one strand shown
Method in brief: as §1

[4] = target: T2, SPIC (Homo sapiens, UniProt Q8N5J4 1-248); settings: protein: recombinant; tags: N-terminal GST; dsDNA, one strand shown
T2 sequence: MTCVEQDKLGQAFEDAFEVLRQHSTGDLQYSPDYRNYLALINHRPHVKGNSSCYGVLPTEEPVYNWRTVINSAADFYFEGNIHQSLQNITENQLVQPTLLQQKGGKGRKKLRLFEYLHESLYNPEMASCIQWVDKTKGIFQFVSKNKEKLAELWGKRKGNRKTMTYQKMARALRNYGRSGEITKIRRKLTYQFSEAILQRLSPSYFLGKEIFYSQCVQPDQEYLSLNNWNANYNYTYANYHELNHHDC
Method in brief: as §1

[5] = target: ELF4 (Homo sapiens, UniProt Q99607 1-663); settings: protein: recombinant; tags: N-terminal GST; dsDNA, one strand shown
Method in brief: as §1

[6] = target: T3, ELK4 (Homo sapiens, UniProt P28324-2 1-405); settings: protein: recombinant; tags: N-terminal GST; dsDNA, one strand shown
T3 sequence: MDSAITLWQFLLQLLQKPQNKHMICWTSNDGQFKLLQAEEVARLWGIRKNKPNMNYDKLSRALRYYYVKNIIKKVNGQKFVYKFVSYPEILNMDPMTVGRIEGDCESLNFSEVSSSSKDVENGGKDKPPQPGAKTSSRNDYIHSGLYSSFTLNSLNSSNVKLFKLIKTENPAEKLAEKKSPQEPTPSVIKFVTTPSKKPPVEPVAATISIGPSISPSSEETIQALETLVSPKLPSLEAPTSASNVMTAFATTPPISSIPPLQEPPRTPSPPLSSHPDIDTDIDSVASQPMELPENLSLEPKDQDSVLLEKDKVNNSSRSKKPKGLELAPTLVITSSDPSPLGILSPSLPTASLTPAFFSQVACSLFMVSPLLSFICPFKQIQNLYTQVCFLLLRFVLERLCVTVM
Method in brief: as §1

[7] = target: T4, ETV2 (Homo sapiens, UniProt O00321 1-342); settings: protein: recombinant; tags: N-terminal GST; dsDNA, one strand shown
T4 sequence: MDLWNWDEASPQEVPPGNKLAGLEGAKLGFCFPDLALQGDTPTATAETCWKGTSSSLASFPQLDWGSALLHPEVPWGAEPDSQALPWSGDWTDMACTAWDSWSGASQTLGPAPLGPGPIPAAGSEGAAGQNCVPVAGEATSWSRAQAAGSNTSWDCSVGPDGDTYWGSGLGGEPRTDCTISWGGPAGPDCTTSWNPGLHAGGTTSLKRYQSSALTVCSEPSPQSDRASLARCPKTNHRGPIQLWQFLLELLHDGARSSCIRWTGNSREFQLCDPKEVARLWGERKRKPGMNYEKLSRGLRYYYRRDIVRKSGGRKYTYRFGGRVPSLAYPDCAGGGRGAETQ
Method in brief: as §1

[8] = target: T5, ELF3 (Homo sapiens, UniProt P78545 1-371); settings: protein: recombinant; tags: N-terminal GST; dsDNA, one strand shown
T5 sequence: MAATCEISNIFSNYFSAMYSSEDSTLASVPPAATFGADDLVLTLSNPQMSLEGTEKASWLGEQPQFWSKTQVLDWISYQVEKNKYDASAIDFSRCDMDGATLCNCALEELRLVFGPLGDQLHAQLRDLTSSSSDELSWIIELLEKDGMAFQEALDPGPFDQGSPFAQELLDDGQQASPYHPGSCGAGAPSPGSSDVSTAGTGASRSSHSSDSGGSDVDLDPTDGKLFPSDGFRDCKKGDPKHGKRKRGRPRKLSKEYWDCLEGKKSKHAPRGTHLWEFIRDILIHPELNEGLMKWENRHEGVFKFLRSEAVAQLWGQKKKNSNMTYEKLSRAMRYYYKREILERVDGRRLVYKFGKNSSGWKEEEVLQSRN
Method in brief: as §1

[9] = target: CRX (Homo sapiens, UniProt O43186 1-299); settings: protein: recombinant; tags: N-terminal GST; dsDNA, one strand shown
Method in brief: as §1

[10] = target: ETV1 (Homo sapiens, UniProt P50549 1-477); settings: protein: recombinant; tags: N-terminal GST; dsDNA, one strand shown
Method in brief: as §1

Sequence of ELF4 (Q99607 whole entry): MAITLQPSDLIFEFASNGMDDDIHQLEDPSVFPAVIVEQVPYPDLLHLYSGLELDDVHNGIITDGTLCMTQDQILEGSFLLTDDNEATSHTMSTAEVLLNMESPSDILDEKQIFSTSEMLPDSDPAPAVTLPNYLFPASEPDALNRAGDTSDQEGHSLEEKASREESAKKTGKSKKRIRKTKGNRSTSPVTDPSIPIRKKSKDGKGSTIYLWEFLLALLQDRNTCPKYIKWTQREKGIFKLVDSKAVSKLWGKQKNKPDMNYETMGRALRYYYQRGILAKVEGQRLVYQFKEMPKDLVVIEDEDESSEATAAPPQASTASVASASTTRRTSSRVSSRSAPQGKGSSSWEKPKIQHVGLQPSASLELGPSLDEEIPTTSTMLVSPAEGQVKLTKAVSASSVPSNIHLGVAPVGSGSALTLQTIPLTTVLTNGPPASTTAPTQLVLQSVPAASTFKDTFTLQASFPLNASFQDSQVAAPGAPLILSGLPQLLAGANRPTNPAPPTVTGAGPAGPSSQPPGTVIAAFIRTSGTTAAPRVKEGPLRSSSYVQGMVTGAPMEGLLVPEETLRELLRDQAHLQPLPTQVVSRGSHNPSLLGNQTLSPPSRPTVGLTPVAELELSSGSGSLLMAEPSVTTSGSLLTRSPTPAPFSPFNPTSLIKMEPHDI
Sequence of HSF1 (Q00613 whole entry): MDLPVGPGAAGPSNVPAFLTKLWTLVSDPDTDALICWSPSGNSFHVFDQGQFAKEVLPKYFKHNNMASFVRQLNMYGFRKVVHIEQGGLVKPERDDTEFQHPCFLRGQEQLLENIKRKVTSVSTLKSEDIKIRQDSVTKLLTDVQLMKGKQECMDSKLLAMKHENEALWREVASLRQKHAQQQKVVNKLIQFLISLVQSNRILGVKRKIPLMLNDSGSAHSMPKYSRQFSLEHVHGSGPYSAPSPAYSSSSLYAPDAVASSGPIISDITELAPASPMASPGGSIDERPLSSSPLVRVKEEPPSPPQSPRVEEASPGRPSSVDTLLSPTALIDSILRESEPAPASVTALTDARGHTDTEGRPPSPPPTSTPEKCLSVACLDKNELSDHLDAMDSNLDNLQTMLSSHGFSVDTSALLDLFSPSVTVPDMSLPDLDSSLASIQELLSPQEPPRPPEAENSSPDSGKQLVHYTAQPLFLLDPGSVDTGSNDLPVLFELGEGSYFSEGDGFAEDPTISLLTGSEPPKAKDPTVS
Sequence of ETV1 (P50549 whole entry): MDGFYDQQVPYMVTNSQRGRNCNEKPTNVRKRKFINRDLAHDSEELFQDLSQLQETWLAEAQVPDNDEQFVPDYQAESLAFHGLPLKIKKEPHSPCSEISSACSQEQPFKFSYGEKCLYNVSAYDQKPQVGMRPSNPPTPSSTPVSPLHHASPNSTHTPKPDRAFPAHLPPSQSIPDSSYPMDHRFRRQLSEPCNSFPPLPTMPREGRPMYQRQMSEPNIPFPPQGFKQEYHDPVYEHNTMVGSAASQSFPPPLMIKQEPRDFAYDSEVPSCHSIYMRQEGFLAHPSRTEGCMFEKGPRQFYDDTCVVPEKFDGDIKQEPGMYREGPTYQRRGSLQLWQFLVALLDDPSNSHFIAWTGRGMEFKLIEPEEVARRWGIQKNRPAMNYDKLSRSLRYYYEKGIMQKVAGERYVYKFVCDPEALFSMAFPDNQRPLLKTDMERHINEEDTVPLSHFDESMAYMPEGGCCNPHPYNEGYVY
Sequence of ETV5 (P41161 whole entry): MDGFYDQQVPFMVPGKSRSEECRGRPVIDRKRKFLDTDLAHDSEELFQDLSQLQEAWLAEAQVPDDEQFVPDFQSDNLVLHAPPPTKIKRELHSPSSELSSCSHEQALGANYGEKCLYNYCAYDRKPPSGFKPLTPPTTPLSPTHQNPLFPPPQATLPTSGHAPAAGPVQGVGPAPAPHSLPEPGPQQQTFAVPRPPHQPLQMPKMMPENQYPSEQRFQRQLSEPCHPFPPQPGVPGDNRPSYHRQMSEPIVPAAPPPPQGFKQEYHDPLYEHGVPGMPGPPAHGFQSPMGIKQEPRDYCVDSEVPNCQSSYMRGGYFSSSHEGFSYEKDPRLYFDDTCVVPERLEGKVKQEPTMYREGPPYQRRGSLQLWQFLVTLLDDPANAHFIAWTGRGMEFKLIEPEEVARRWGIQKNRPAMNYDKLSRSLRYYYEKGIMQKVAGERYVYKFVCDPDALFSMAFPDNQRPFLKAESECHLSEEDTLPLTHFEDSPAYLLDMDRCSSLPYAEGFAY
Sequence of CRX (O43186 whole entry): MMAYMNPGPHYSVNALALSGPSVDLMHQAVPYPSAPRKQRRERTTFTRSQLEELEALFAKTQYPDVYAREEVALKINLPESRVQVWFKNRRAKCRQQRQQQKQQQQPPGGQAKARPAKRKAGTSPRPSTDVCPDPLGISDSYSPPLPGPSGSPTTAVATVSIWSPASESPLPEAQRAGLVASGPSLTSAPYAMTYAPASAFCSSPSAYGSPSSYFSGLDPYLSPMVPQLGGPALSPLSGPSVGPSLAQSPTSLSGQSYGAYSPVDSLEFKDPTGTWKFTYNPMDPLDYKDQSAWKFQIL

## TTGCTA
[1]
  binding signal: 1.24 fold enrichment (6-mer frequency, TF over GST control)
[2]
  binding signal: 1.3 fold enrichment (6-mer frequency, TF over GST control)
[3]
  binding signal: 1.48 fold enrichment (6-mer frequency, TF over GST control)
[4]
  binding signal: 1.4 fold enrichment (6-mer frequency, TF over GST control)
[5]
  binding signal: 1.29 fold enrichment (6-mer frequency, TF over GST control)
[6]
  binding signal: 1.46 fold enrichment (6-mer frequency, TF over GST control)
[7]
  binding signal: 1.35 fold enrichment (6-mer frequency, TF over GST control)
[8]
  binding signal: 1.31 fold enrichment (6-mer frequency, TF over GST control)
[9]
  binding signal: 1.5 fold enrichment (6-mer frequency, TF over GST control)
[10]
  binding signal: 1.37 fold enrichment (6-mer frequency, TF over GST control)
